Most compounds without a hit are left out; they make up all but 7.9% or so of the library.
Marburg entry inh: qHTS for inhibitors of binding or entry into cells for Marburg Virus; Marburg virus pseudotyped entry inhibition, cell reporter; Potency, µM (doses to about 37.8 µM), without a hit: at the highest dose activity change, negative = inhibition, most hits filed as inhibitors; 300,000 compounds, 1.8% hits; AID 540276, 2011; calls by dose curve; tested in HEK293 cells; also: potency is read from the fitted curve at half-maximal effect
FMDV antiviral: High Throughput Screening for Foot and Mouth Disease Virus Antivirals | FMDV antiviral cell-based qHTS | Potency, µM (series often up to 57.9 µM), for the others: at the top dose activity change, negative = inhibition, usual class: inhibitors | 410,000 compounds, 1.2% hits; calls by dose curve; tested in HEK293T cells; also: read-out not given here; potency is read from the fitted curve at half-maximal effect; nearly all actives have a fitted effect of over 45% in size
LASV entry inh: qHTS for Inhibitors of binding or entry into cells for Lassa Virus | Potency, µM (doses to about 37.9 µM), for inactives: top-dose activity change, negative = inhibition, actives largely listed as inhibitors | Lassa virus pseudotype entry inhibition, cell reporter | 300,000 compounds, 1.2% hits | AID 540256, 2011; calls by dose curve; tested in HEK293 cells; also: potency is read from the fitted curve at half-maximal effect; nearly all actives have a fitted effect of over 50% in size
HCMV antiviral: qHTS Assay for inhibitors of the human cytomegalovirus (HCMV); HFF cells, HCMV-luciferase reporter, 72 h; hits give low values; activity change, negative = inhibition, % at 57.5 µM; 410,000 compounds, 4.5% hits; AID 1259415, 2018; in the data active = activity change below about -60%; inconclusive = no clear call, values can overlap the other calls; inactive = above about -39%
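Screen run at 2 compound doses on HFFs infected with reporter HCMV, MOI 1 PFU/cell. Luciferase activity from cell lysates at 72 h post infection gave inhibition relative to buffer-only and Salinomycin wells.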
HCV inhibitor: qHTS Assay for Inhibitors of Hepatitis C Virus (HCV). Huh7.5.1 HCVcc-Cre infection, luciferase reporter, 44 h. Potency, µM (titrated, usually from 41.8 µM), inactives show at the highest dose activity change, negative = inhibition, usual class: inhibitors. 340,000 compounds, 3.4% hits. AID 651820, 2012; active = well fitted inhibition curve with a large enough effect; inconclusive = small, poorly fitted or top-dose-only effect, or another doubt; inactive = no such curve, though single readings can be large or run the other way; also: potency is read from the fitted curve at half-maximal effect
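Antiviral activity was scored by luciferase reporter output from cells infected with HCVcc-Cre (~0.5 moi) in presence of compound, 44 h infection period, cells seeded 1,000/well 4 h prior.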
Active calls of the source: *; ? = inconclusive; . = not tested or not shown; [ ] = remark or other dose. % is scaled to controls: 0 for no effect and ±100 for the full control effect.

SMILES	Marburg entry inh	FMDV antiviral	LASV entry inh	HCMV antiviral	HCV inhibitor
COC(=O)c1ccc(N=c2sc(C(=O)OC)cc(=O)n2C)cc1	.	32µM*	.	21	11%
Cc1cccc(NC(=O)Cn2c(=O)n(CCC(=O)N3CCc4ccccc4C3)c(=O)c3ccccc32)c1	?	4%	-18%[46.1 µM]	-2	.
COC(=O)[C@@H]1[C@H](CCc2ccccc2)NC(=O)N(Cc2ccccc2)[C@H]1C	-24%[14.2 µM]	.	?	.	.
Cc1cc(-n2c(C)cc(C(=O)COc3ccc(F)c(F)c3)c2C)no1	.	44%	.	.	10µM*
CC#C[C@]1(O)CC[C@H]2C3CCC4=CC(=O)CCC4=C3[C@@H](c3ccc(N(C)C)cc3)C[C@@]21C (stereo not given in full)	10µM*	.	.	.	.
COc1ccccc1-n1c(CNC(=O)c2ccc(S(=O)(=O)N3CCCCC3)cc2)n[nH]c1=S	27%	-12%	1%	-70*	17%
CCCn1c(=O)c(C(=O)NCc2ccc(OC)c(OC)c2)c(O)c2ccccc21	-21%	?	12%	58	14µM*
CCN(C(=O)Cc1c(C(=O)O)c(C)cn1C)c1cccc(Cl)c1	.	-20%	3%[46.1 µM]	11	.
Cc1ccc(Cn2c(=O)c3cccnc3n(Cc3ccc(C)cc3)c2=O)cc1	3%[46.1 µM]	2%	.	6	.
CCn1ccc2cc(S(=O)(=O)N3CCCN(C(=O)Nc4cc(Cl)ccc4C)CC3)ccc21	.	-11%	-24%[46.1 µM]	8	.
Cc1ccc(-n2cc(C(=O)c3ccccc3O)cn2)cc1	?	-56%	3.5µM*	-15	2%
c1ccc(-c2cn(-c3ccccc3)c3[n+]2CCCS3)cc1	?	?	4%	-33	-19%
Cc1c([C@@H]2Nc3ccccc3NC3=C2C(=O)CC(C)(C)C3)cnn1C	2%	.	.	.	.
COc1ccc(S(=O)(=O)Oc2ccc3c(c2)O/C(=C\c2cccnc2)C3=O)cc1	-25%	-6%	-28%	-110*	?
O=C(Nc1ccc(Oc2cccnc2)nc1)c1ccc(C(F)(F)F)cc1	5.6µM*	?	-13%[46.1 µM]	-72*	2.2µM*
Cc1csc(SCC(=O)c2c(N)n(CC(C)C)c(=O)n(C)c2=O)n1	-14%	?	-16%	-75*	16µM*
CCCCCCC(C)n1[nH]c(=O)c2c(C)cc(=O)[nH]c21 (stereo not given)	?	?	-18%	-70*	-13%
Cc1cc(C)cc(NC(=O)c2cc3c(=O)n(Cc4ccco4)ccc3nc2C)c1	.	-25%	19%[46.1 µM]	?	.
Cc1cnc(C)c(-c2cc(F)cc3c2OC(CNC(=O)CN2CCCC2)C3)n1 (stereo not given)	.	-1%	.	.	.
COC(=O)c1cccc(S(=O)(=O)N(Cc2ccco2)Cc2cc3cc(OC)ccc3[nH]c2=O)c1	-22%	22µM*	?	13	?
CSc1nc(N)c2ncn([C@@H]3O[C@H](COP(=O)(O)OP(=O)(O)O)C(O)[C@H]3O)c2n1 (stereo not given in full)	8%	.	24%	.	.
COc1cccc(CNC(=O)c2cc3c(C)nc4ccccc4c3o2)c1	.	22µM*	.	?	6.3µM*
CC(C)(C)OC(=O)N1CCC(c2c(C(=O)N3CCN(c4ccccn4)CC3)cnn2-c2ccc(F)cc2F)CC1	.	-14%	?	0	.
Cc1cc(NC(=O)c2ccc(Br)c(S(=O)(=O)N3CCCC3)c2)no1	-27%	?	1%	-69*	?
C=CCn1cnc2c(c1=O)c1nc3ccccc3nc1n2/N=C/c1ccccn1	?	-20%	-10%[14.3 µM]	-28	.
SMILES	Marburg entry inh	FMDV antiviral	LASV entry inh	HCMV antiviral	HCV inhibitor
O=C(CSc1cccc2cccnc12)N1CCCC1	?	?	?	?	0.71µM*
CC(=O)n1cc(N(C(=O)CCl)c2ccc(Cl)cc2)c2ccccc21	.	11µM*	.	.	3.5µM*
O=C(c1cccc(S(=O)(=O)N2CCCC2)c1)c1cccc(S(=O)(=O)N2CCCC2)c1	?	?	?	-74*	?
Cc1ccc(O[C@@H]2[C@H](O)CO[C@@H]2/C=C/C#Cc2ccc(C(C)(C)C)cc2)cc1	-35%[14.2 µM]	.	.	.	.
COCCN1C(=O)c2oc3ccc(C)cc3c(=O)c2C12C(=O)N(C)c1ccccc12 (stereo not given)	0%[46.1 µM]	6%	26%[46.1 µM]	-2	.
CCOC(=O)c1ccc(NC(=O)c2cccc(S(=O)(=O)N3CCN(C(C)=O)CC3)c2)cc1	-14%[46.1 µM]	1%	-13%[46.1 µM]	-40	10µM*
O=C(NCC(c1ccco1)N1CCN(c2ccc(F)cc2)CC1)OCc1ccccc1 (stereo not given)	?	-30%	1.3µM*	13	?
O=C(CSc1nc2ccsc2c(=O)n1Cc1ccccc1F)NCc1ccccc1	.	-5%	-5%[46.1 µM]	8	.
CCS(=O)(=O)Nc1ccc(C2=NN(C(=O)c3ccco3)C(c3cccc(F)c3)C2)cc1 (stereo not given)	.	-4%	.	17	?
CCN(CC)c1ccc(/C=N/NC(=O)c2cccc(S(=O)(=O)N3CCOCC3)c2)cc1	8%	14µM*	-37%	47	10µM*
O=c1c2ccccc2nc(-c2ccccc2Cl)n1O	10%[46.1 µM]	-12%	19%	-31	3%
Cc1cccc(N(CC(O)CON=C2c3ccccc3-c3ccccc32)S(C)(=O)=O)c1 (stereo not given)	23µM*	.	-4%	?	?
CN1C(=O)c2ccc(NC(=O)c3ccc(N4CCCCC4)c([N+](=O)[O-])c3)cc2C1=O	11%	18µM*	-8%	23	9%
Cc1cc(C)c(NC(=O)COc2nc3ccccc3nc2C)c(C)c1	-12%	-27%	18%	?	11µM*
CCOC(=O)c1c(-c2ccc(C)o2)csc1NC(=O)CSc1nncs1	-24%	.	?	?	?
O=C(Nc1cccc(OCc2cc(=O)n3c4c(sc3n2)CCCC4)c1)c1ccc(F)cc1	-2%[46.1 µM]	-19%	3%[46.1 µM]	1	.
O=C(Nc1ccc2ccccc2c1)c1ccc(Cl)cc1Cl	.	-28%	.	-38	?
Cc1oc2c(C)c3oc(=O)c(CC(=O)N4CCCCC4)c(C)c3cc2c1C	14%[46.1 µM]	11%	13%[46.1 µM]	-35	.
Cc1ccc(S(=O)(=O)N2CCCC2C(=O)Nc2ccc(Br)cc2)cc1 (stereo not given)	-4%[46.1 µM]	-19%	11%[46.1 µM]	-61*	.
COc1ccc2nc(NC(=O)c3ccc(-n4nc(C)cc4C)cc3)sc2c1	-26%	-12%	-18%	-106*	-19%
COc1ccc(OC)c(NC(=O)NCc2ccc(F)cc2)c1	?	7%	0%	-20	?
O=C(/C=C/c1cn(-c2ccccc2)nc1-c1cccnc1)N1CCCCC1	.	?	.	-60*	?
C=CC[C@@H](CC(=O)N(CCO)Cc1ccccc1)C(=O)N[C@H](COC(=O)[C@@H](CC=C)Cc1ccc(F)cc1)c1ccccc1	.	?	.	24	11µM*
CCC(C(=O)OCC(=O)Nc1ccc(Cl)c(S(=O)(=O)N(C)C)c1)c1ccccc1 (stereo not given)	11µM*	?	?	?	8%
CC(c1ccco1)N(C(=O)c1cc(Cl)cc(Cl)c1)c1ccccn1 (stereo not given)	?	15%	-29%	-62*	-25%
CCOc1cc(/C=C2\CN(CC)C/C(=C\c3ccc(O)c(OCC)c3)C2=O)ccc1O	4.5µM*	10µM*	5µM*	-101*	4.5µM*

From PubChem BioAssay
